{"source": "PubChem BioAssay AID743446", "about": "(Broad Institute, 2014)", "note": "Measured potencies and affinities stand elsewhere. The source made the active and inactive calls. How the calls were made is not given here."}
{"assay": "viability loss in HEK293 cells – cell-based, plate reader, cherry-picked samples, cytotoxicity control, dose response (AID 743446)", "details": "hits give low values; at 26 µM unless noted"}
{"compound": "CCn1c(C)cc(C(=O)CN2C(=O)c3ccccc3S2(=O)=O)c1C", "max activity": "-18.9% [at 6 µM] (inactive)"}
{"compound": "CN(C)S(=O)(=O)c1cccc(NC(=O)COc2ccccc2C(=O)Nc2ccccc2)c1", "max activity": "-34.1% (inactive)"}
{"compound": "Cc1ccc(-c2csc(Nc3ccccn3)n2)cc1", "max activity": "-11.1% (inactive)"}
{"compound": "Cn1c(=O)c2cc(NC(=O)NCc3ccccc3)ccc2n1C/C=C/c1ccccc1", "max activity": "34.9% [at 1.6 µM] (inactive)"}
{"compound": "COc1ccc2[nH]c3c(c2c1)CCN1C(=O)N([C@@H](C)C(=O)NCc2ccc(C)cc2)C(=O)[C@]31C", "max activity": "-9.06% [at 6 µM] (inactive)"}
{"compound": "CC(C)Nc1ncnc2c1cnn2-c1ccc(Cl)cc1", "max activity": "60.9% (inactive)"}
{"compound": "Cc1ccc(-c2cc(C(=O)N(C)Cc3cnn(C)c3C)c3cc(Br)ccc3n2)cc1", "max activity": "-9.48% (inactive)"}
{"compound": "O=C(CN1C(=O)c2ccccc2S1(=O)=O)c1ccc(F)c(F)c1", "max activity": "11.6% (inactive)"}
{"compound": "COc1ccc(-c2cc(C(=O)N3CCOCC3)no2)cc1", "max activity": "-14.8% (inactive)"}
{"compound": "Cc1ccccc1S(=O)(=O)N1[C@H](C#N)[C@H](c2ccc(C#CC3CCCCC3)cc2)[C@H]1CO", "max activity": "29.2% [at 3 µM] (inactive)"}
{"compound": "O=C(O)c1cccc(-c2noc(-c3cccc(Cl)c3)n2)c1", "max activity": "9.55% (inactive)"}
{"compound": "Cc1cc(C(=O)CN2C(=O)c3ccccc3S2(=O)=O)c(C)n1C(C)C", "max activity": "-20.6% [at 3 µM] (inactive)"}
{"compound": "COCCOc1cc(NCc2ccccc2)c2ncn(C(C)C)c2c1", "max activity": "-9.83% [at 0.1 µM] (inactive)"}
{"compound": "COc1ccccc1C=NNC(=O)c1ccncc1", "max activity": "20.7% (inactive)"}
{"compound": "Cc1cc(C(=O)Nc2ccc(N3CCCCC3)cc2)no1", "max activity": "16% [at 0.195 µM] (inactive)"}
{"compound": "Cc1ccnc(Nc2nc(-c3sc(C)nc3C)cs2)c1", "max activity": "-16.3% [at 6 µM] (inactive)"}
